{"source": "paper PMC4666376", "about": "“Characterisation of aptamer–target interactions by branched selection and high-throughput sequencing of SELEX pools”"}
{"molecular_target": "PAI-1 wild type, active (human, UniProt P05121 24-402)", "sequence (P05121 24-402)": "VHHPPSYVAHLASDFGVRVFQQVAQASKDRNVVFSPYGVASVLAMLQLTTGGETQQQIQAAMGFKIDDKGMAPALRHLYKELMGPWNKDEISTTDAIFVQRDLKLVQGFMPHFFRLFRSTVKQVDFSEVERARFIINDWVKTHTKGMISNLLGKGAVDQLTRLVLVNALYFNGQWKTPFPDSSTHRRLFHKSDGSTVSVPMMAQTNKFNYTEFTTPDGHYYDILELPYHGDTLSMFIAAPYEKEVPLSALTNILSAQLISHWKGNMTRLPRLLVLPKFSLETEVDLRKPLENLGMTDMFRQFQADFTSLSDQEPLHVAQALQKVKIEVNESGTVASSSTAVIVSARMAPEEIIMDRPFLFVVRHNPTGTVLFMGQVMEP", "test": "branched SELEX with high-throughput sequencing; PAI-1 immobilised on polyclonal anti-PAI-1 antibody; HBS (10 mM HEPES pH 7.4, 140 mM NaCl), 2 mM MgCl2, 2 mM CaCl2, 0.1% BSA; RNA pool 100 nM; PAI-1 captured on antibody-coated wells; 45 min; binding temperature not stated (PAI-1 capture at room temperature); high values mean tight binding;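 further: Pool frequency after one selection round with this target divided by frequency before selection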", "conditions": "protein: recombinant; tags: N-terminal His6; structured_RNA; 2'-F pyrimidines", "units": {"binding signal": "enrichment factor"}}
{"sequence": "GGGGCCACCAACGACAUUCUCGAGAGAGACCUUCCUCGUUAUACGGGGAGUUCGUUGAUAUAAAUAGUGCCCAUGGAUC", "binding signal": 0.56}
{"sequence": "GGGGCCACCAACGACAUUUUGUAGGUGUCAACUACCGACCGUCGUUUGCAUUAGUUGAUAUAAAUAGUGCCCAUGGAUC", "binding signal": 1.24}
{"sequence": "GGGGCCACCAACGACAUUGAACCACGUAGGCUCGUUUCUGAGCCGAUCUCGAUGUUGAUAUAAAUAGUGCCCAUGGAUC", "binding signal": 1.62}
{"sequence": "GGGGCCACCAACGACAUUGCACCUGUAGGCUAGGUCACUGGCUGACUGCAAUUGUUGAUAUAAAUAGUGCCCAUGGAUC", "binding signal": 0.47}
{"sequence": "GGGGCCACCAACGACAUUCCGUCCGUGUUCAGUUAACACGCAUGUGUUUUGUGGUUGAUAUAAAUAGUGCCCAUGGAUC", "binding signal": 1.36}
{"sequence": "GGGGCCACCAACGACAUUCUAAGUUCGUCCUACUUACUCUUGUAGGUCUGAAUGUUGAUAUAAAUAGUGCCCAUGGAUC", "binding signal": 16.4}
{"sequence": "GGGGCCACCAACGACAUUCUGGGCCGUAGGCGAUAUUAGCCGAUCCCAGAAGAGUUGAUAUAAAUAGUGCCCAUGGAUC", "binding signal": 1.43}
{"sequence": "GGGGCCACCAACGACAUUACGUAGGUAGCAUUUAUAUGCUUGACCGAUCAAUCGUUGAUAUAAAUAGUGCCCAUGGAUC", "binding signal": 1.07}
{"sequence": "GGGGCCACCAACGACAUUUGACAUCGUAGGCAAAAAAGCUGACUGUUCAGAUUGUUGAUAUAAAUAGUGCCCAUGGAUC", "binding signal": 2.86}
{"sequence": "GGGGCCACCAACGACAUUGUCGUAGGACGUGAGUGUCUGACCGAUGUAGUUGGGUUGAUAUAAAUAGUGCCCAUGGAUC", "binding signal": 0.65}
{"sequence": "GGGGCCACCAACGACAUUUGGACUGAAUCCAACCUUAUGCGUAAGCAUAGUUCGUUGAUAUAAAUAGUGCCCAUGGAUC", "binding signal": 2.2}
{"sequence": "GGGGCCACCAACGACAUUGAGUCUCCUACACGCGUAGGUAAGUUCGUCUCAUUGUUGAUAUAAAUAGUGCCCAUGGAUC", "binding signal": 3.79}
{"sequence": "GGGGCCACCAACGACAUUGCGCGAAGCGCUUACGCGUGUUGAUCGAAUGUUGUUGAUAUAAAUAGUGCCCAUGGAUC", "binding signal": 1.4}
{"sequence": "GGGGCCACCAACGACAUUGCCGUAGGAAUUCGUCCUGAGUUCCGAUCAAUAGCGUUGAUAUAAAUAGUGCCCAUGGAUC", "binding signal": 0.74}
{"sequence": "GGGGCCACCAACGACAUUUACCGUCUGGGUAACCUUGUACGAUAGUACAGUUCGUUGAUAUAAAUAGUGCCCAUGGAUC", "binding signal": 1.31}
{"sequence": "GGGGCCACCAACGACAUUAUACAGCCGAUCAUGUCACGUAGGCUGUGAUUAACGUUGAUAUAAAUAGUGCCCAUGGAUC", "binding signal": 0.58}
{"sequence": "GGGGCCACCAACGACAUUGUACCACGUAGGAUGAAGUCAUCCGAUCACAGUGUUGAUAUAAAUAGUGCCCAUGGAUC", "binding signal": 0.87}
{"sequence": "GGGGCCACCAACGACAUUCAGCGAUGUAGUGCACAUUGCACGACCAUGAUGGAGUUGAUAUAAAUAGUGCCCAUGGAUC", "binding signal": 0.53}
{"sequence": "GGGGCCACCAACGACAUUUGUCAACAUAACGUAGAGCAAUUACAGCUCGAUCAGUUGAUAUAAAUAGUGCCCAUGGAUC", "binding signal": 3.13}
{"sequence": "GGGGCCACCAACGACAUUGAACGUAAGGAGAGUGCGCUUACCGCACAAUGUUUGUUGAUAUAAAUAGUGCCCAUGGAUC", "binding signal": 0.43}
{"sequence": "GGGGCCACCAACGACAUUUCACACUGUAAGGCCAUGUGCCGACUAGAAAUUGCGUUGAUAUAAAUAGUGCCCAUGGAUC", "binding signal": 0.84}
{"sequence": "GGGGCCACCAACGACAUUCGGGACUACGUAGGCGGAUUCGCCGAUUACCCGUUGUUGAUAUAAAUAGUGCCCAUGGAUC", "binding signal": 0.7}
{"sequence": "GGGGCCACCAACGACAUUUAGGGUGCCGAUCAUGUCACGUAGGCAUCCGAUACGUUGAUAUAAAUAGUGCCCAUGGAUC", "binding signal": 0.42}
{"sequence": "GGGGCCACCAACGACAUUGUCGUAGGCGUCAUAUUAUACUUACGCUGACCAAUGUUGAUAUAAAUAGUGCCCAUGGAUC", "binding signal": 2.09}
